About 2,000 (36%) of roughly 5,500 compounds were called active. Inconclusive results (about 18%) are left out. Rule as the data show it: active = normalized growth mostly below about 0.91 (no sharp cut-off); inconclusive = no clear call, values can overlap the other calls; inactive = mostly above about 0.92. This is one part of the list.
Assay: chemical genetic growth profiling, strain panel (AID 1159580);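 also: tested at 20 µM; growth read once vehicle control cultures reached saturation at 30 °C; 1 = growth at the plate median or of vehicle wells; lower values mean less growth of the strain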
Conditions: S. cerevisiae deletion strains, growth OD

Measured: normalized growth

CSC1=NNC(c2nn(C)cc2Cl)S1 (stereo unspecified)
active: locus YAR019C, strain CDC15, hits give low values 0.366 | locus YBL105C, strain PKC1, hits give low values 0.509 | locus YBR135W, strain CKS1, hits give low values 0.582 | locus YBR136W, strain MEC1, hits give low values 0.565 | locus YBR160W, strain CDC28, hits give low values 0.644 | locus YDL017W, strain CDC7, hits give low values 0.586 | locus YDL028C, strain MPS1, hits give low values 0.551 | locus YDL101C, strain DUN1, hits give low values 0.206 | locus YDL108W, strain KIN28, hits give low values 0.653 | locus YDL132W, strain cdc53, hits give low values 0.472 | locus YDL214C, strain PRR2, hits give low values 0.145 | locus YDR052C, strain DBF4, hits give low values 0.874 | locus YDR054C, strain cdc34, hits give low values 0.318 | locus YDR226W, strain ADK1, hits give low values 0.511 | locus YDR477W, strain SNF1, hits give low values 0.134 | locus YER123W, strain YCK3, hits give low values 0.126 | locus YER133W, strain GLC7, hits give low values 0.138 | locus YFL009W, strain cdc4, hits give low values 0.282 | locus YFL029C, strain CAK1, hits give low values 0.374 | locus YFR003C, strain YPI1, hits give low values 0.594 | locus YFR019W, strain FAB1, hits give low values 0.148 | locus YFR028C, strain CDC14, hits give low values 0.444 | locus YGR040W, strain KSS1, hits give low values 0.13 | locus YGR052W, strain FMP48, hits give low values 0.131 | locus YGR092W, strain DBF2, hits give low values 0.117 | locus YHR030C, strain SLT2, hits give low values 0.178 | locus YHR079C, strain IRE1, hits give low values 0.214 | locus YHR082C, strain KSP1, hits give low values 0.236 | locus YHR205W, strain SCH9, hits give low values 0.0971 | locus YIL147C, strain SLN1, hits give low values 0.502 | locus YJL095W, strain BCK1, hits give low values 0.134 | locus YJL128C, strain PBS2, hits give low values 0.31 | locus YJL157C, strain FAR1, hits give low values 0.159 | locus YJR016C, strain ILV3, hits give low values 0.337 | locus YJR066W, strain TOR1 (second series), hits give low values 0.171 | locus YJR066W, strain TOR1, hits give low values 0.17 | locus YKL048C, strain ELM1, hits give low values 0.158 | locus YKL067W, strain YNK1, hits give low values 0.176 | locus YKL101W, strain HSL1, hits give low values 0.142 | locus YKL193C, strain SDS22, hits give low values 0.425 | locus YKL203C, strain TOR2, hits give low values 0.136 | locus YLR113W, strain HOG1, hits give low values 0.157 | locus YLR133W, strain CKI1, hits give low values 0.137 | locus YLR403W, strain SFP1, hits give low values 0.0487 | locus YML070W, strain DAK1, hits give low values 0.147 | locus YMR001C, strain CDC5, hits give low values 0.479 | locus YMR205C, strain PFK2 (second series), hits give low values 0.143 | locus YMR277W, strain FCP1, hits give low values 0.292 | locus YNL006W, strain LST8, hits give low values 0.372 | locus YNL020C, strain ARK1, hits give low values 0.126 | locus YNL161W, strain CBK1, hits give low values 0.393 | locus YNL183C, strain NPR1, hits give low values 0.112 | locus YNL207W, strain RIO2, hits give low values 0.448 | locus YNL222W, strain SSU72, hits give low values 0.455 | locus YNL307C, strain MCK1 (second series), hits give low values 0.122 | locus YOL078W, strain AVO1, hits give low values 0.415 | locus YOL136C, strain PFK27, hits give low values 0.116 | locus YOR061W, strain CKA2, hits give low values 0.118 | locus YOR119C, strain RIO1, hits give low values 0.156 | locus YOR231W, strain MKK1, hits give low values 0.222 | locus YOR329C, strain SCD5, hits give low values 0.487 | locus YPL031C, strain PHO85, hits give low values 0.128 | locus YPL153C, strain RAD53, hits give low values 0.121 | locus YPL204W, strain HRR25, hits give low values 0.16 | locus YPL209C, strain IPL1, hits give low values 0.595 | locus YPL256C, strain CLN2, hits give low values 0.177 | locus YPR025C, strain CCL1, hits give low values 0.511 | locus YPR106W, strain ISR1, hits give low values 0.395 | locus YPR111W, strain DBF20, hits give low values 0.525 | strain NNK1, hits give low values 0.199 | strain TSCII, hits give low values 0.337

Reference: PubChem BioAssay AID1159580 (chemical genetic matrix, 2015)
